Inconclusive results are not listed. Active and inactive are the calls of the source. Unless noted, calls follow the shape of the dose curve; as a rule, active = well fitted curve in the direction sought with a large enough effect in the repeat runs; inconclusive = weak or mixed curves; inactive = no such curve, though single readings can be large; an effect the other way counts as inactive or inconclusive.
Columns and labels:
[1] = qHTS assay to identify small molecule antagonists of the estrogen receptor alpha (ER-alpha) signaling pathway using the BG1 cell line in the presence of 0.1 nM 17-beta-estradiol - cell viability counter screen (AID 1259241); also: nearly all actives have a fitted effect of over 40% in size
How it was run: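 Estradiol-stimulated (0.1 nM) VM7Luc4E2 cells exposed to compounds 22 hr; viability measured by fluorescence of cleaved CellTiter-Fluor substrate after 30 min.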

[2] = qHTS assay to identify small molecule antagonists of the androgen receptor (AR) signaling pathway using the MDA cell line in the presence of 0.5 nM R1881 - cell viability counter screen (AID 1259242); also: nearly all actives have a fitted effect of over 45% in size
How it was run: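 MDA-kb2 cells (MMTV-luciferase, AR/GR responsive) were treated with compounds plus 0.5 nM R1881 (final) for 16 hr at 37C, 0% CO2. Viability was then read in the same wells as live-cell protease fluorescence (CellTiter-Fluor, 30 min).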

[3] = molecular target: Estrogen receptor (Homo sapiens) (UniProt P03372); assay: qHTS assay to identify small molecule antagonists of the estrogen receptor alpha (ER-alpha) signaling pathway using the BG1 cell line in the presence of 0.1 nM 17-beta-estradiol (AID 1259244); also: nearly all actives have a fitted effect of over 50% in size
How it was run: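 VM7Luc4E2 cells (endogenous full-length ER-alpha, 4×ERE-luciferase), kept 5 days in phenol red-free, charcoal-stripped FBS medium; 4,000 cells/well. Compounds added with 0.1 nM (final) 17beta-estradiol, 22 hr at 37C; luminescence read with ONE-Glo after 30 min.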

[4] = qHTS assay to identify small molecule phospholipidosis (PLD) inducers (AID 1259344; active = well fitted curve in the direction sought with a large enough effect; an effect the other way counts as inactive or inconclusive; also: potency is read from the fitted curve at half-maximal effect)
How it was run: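 Phospholipidosis is scored by imaging LipidTOX-stained pits in HepG2 cells exposed to compound for 24 h at 37 C; pit counts and integrated intensities per well and per cell serve as outputs.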

[5] = qHTS assay to identify small molecule HDAC inhibitors (AID 1259364); also: top concentration of the series differs between compounds; nearly all actives have a fitted effect of over 45% in size
How it was run: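 Wild-type HCT-116 cells, plated overnight at 37 C, exposed to compounds 2 hr at 37 C; luminogenic HDAC-Glo substrate then added 30 min at room temperature. Luminescence reports relative endogenous class I/II HDAC activity.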

[6] = qHTS assay to identify small molecule agonists of the sonic hedgehog signaling (Shh) pathway - cell viability counter screen (AID 1259366); also: nearly all actives have a fitted effect of over 50% in size
How it was run: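 Same-well cytotoxicity read. Gli1-Luc reporter 3T3 cells; compounds 24hr, 37C/5% CO2; CellTiter-Fluor fluorescence.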

[7] = qHTS assay to identify small molecule antagonists of the sonic hedgehog signaling (Shh) pathway - cell viability counter screen (AID 1259367); also: nearly all actives have a fitted effect of over 55% in size
How it was run: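 Cells: 3T3 Gli1-Luc, 2,000/well, 4 hr pre-incubation. Compounds in DMSO, then conditioned medium. Incubation 24 hr, 37C, 5% CO2. CellTiter-Fluor at 23 hr, 1 hr, fluorescence.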

[8] = qHTS assay to identify small molecule antagonists of the sonic hedgehog signaling (Shh) pathway (AID 1259369; calls by dose curve; also: nearly all actives have a fitted effect of over 45% in size)
How it was run: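 NIH/3T3-derived Gli1-Luc reporter cells plated 4 h, dosed with compound, then stimulated with conditioned medium for 24 h at 37 C. Firefly luciferase luminescence read after 30 min with detection reagent at room temperature.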

[9] = qHTS assay to identify small molecule agonists of the estrogen receptor beta (ER-beta) signaling pathway - cell viability counter screen (AID 1259380); also: nearly all actives have a fitted effect of over 30% in size
How it was run: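 ER-beta-UAS-bla HEK293T cells in medium with 2% charcoal-stripped FBS, pre-incubated 6 hr, then treated 16 hr at 37C. Cytotoxicity read in the same wells by CellTiter-Glo luminescence after 30 min at room temperature.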

[10] = qHTS assay to identify small molecule antagonists of the estrogen receptor beta (ER-beta) signaling pathway - cell viability counter screen (AID 1259382);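 also: HEK293T cells carrying ER-beta-UAS-bla reporter stimulated with estradiol; series mostly up to about 92 µM; nearly all actives have a fitted effect of over 55% in size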
How it was run: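 ER-beta-UAS-bla HEK293T cells in 2% charcoal-stripped FBS medium, treated with compound plus 1 nM 17-beta-estradiol for 16 h at 37C. Viability read by CellTiter-Glo luminescence after 30 min at room temperature in the same wells.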

[11] = molecular target: Estrogen receptor (Homo sapiens) (UniProt P03372); assay: qHTS assay to identify small molecule agonists of the estrogen receptor alpha (ER-alpha) signaling pathway in the presence of an antagonist (AID 1259383; calls by dose curve; also: top concentration of the series differs between compounds; nearly all actives have a fitted effect of over 15% in size)
How it was run: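 VM7Luc4E2 cells express endogenous full-length ER-alpha with an ERE-luciferase reporter and were hormone-deprived for 5 days. Compounds at 15 concentrations were added with 10.0nM ICI-182,780 for 22hr at 37C. Luminescence was read with ONE-Glo.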

[12] = qHTS assay to identify small molecule agonists or antagonists of the thyroid stimulating hormone receptor (TSHR) signaling pathway - wild type cell line counter screen (AID 1259384; calls by dose curve)
How it was run: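 Counter screen in untransfected Hek293: compounds (15-point titration, triplicate) plus phosphodiesterase inhibitor Ro20-1724 added after 18 h plating; 30 min RT. Intracellular cAMP via competitive d2/cryptate immunoassay, 1 h incubation.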

[13] = molecular target: Thyrotropin receptor (Homo sapiens) (UniProt P16473); assay: qHTS assay to identify small molecule antagonists of the thyroid stimulating hormone receptor (TSHR) signaling pathway (AID 1259385; calls by dose curve; also: nearly all actives have a fitted effect of over 20% in size)
How it was run: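 Antagonist mode: compound-treated TSHR-expressing HEK293 cells were stimulated with 1.5 ng/mL TSH (final) in presence of Ro20-1724 for 30 min at RT. HTRF cAMP detection after 1 h; each compound tested at 15 concentrations, triplicate.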

[14] = qHTS assay to identify small molecule HDAC inhibitors - cell viability counter screen (AID 1259365); also: series mostly up to about 92 µM; nearly all actives have a fitted effect of over 50% in size
How it was run: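 After overnight seeding at 1,500 cells per well, wild-type HCT-116 cultures took up compounds in DMSO for 2hr at 37 C. Viable cell content came from luminescence with CellTiter-Glo.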

[15] = qHTS assay to identify small molecule agonists of the sonic hedgehog signaling (Shh) pathway (AID 1259368; calls by dose curve;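 also: NIH/3T3-derived 3T3Gli1-Luc cells carrying a stable Gli1-driven firefly luciferase reporter; series mostly up to about 92 µM; nearly all actives have a fitted effect of over 15% in size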)
How it was run: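 NIH/3T3-derived 3T3Gli1-Luc cells with stably integrated Gli1-driven firefly luciferase, 2,000 cells/well, compounds added after 4 hr. Incubated 24 hr at 37C, 5% CO2; luminescence read after 30 min with luciferase reagent at room temperature.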

[16] = qHTS assay to identify small molecule agonists of the androgen receptor (AR) signaling pathway in the presence of an antagonist - cell viability counter screen (AID 1259379);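 also: MDA-kb2 human breast cancer cells carrying an MMTV luciferase reporter; series mostly up to about 92 µM; nearly all actives have a fitted effect of over 25% in size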
How it was run: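 MDA-kb2 cells (MMTV-luciferase, AR/GR), 3,000/well, 5 h attachment, then 3.0 µM nilutamide (final) and compounds at 15 concentrations. Viability by CellTiter-Fluor fluorescence after 16 h at 37 °C, 0% CO2, in the reporter wells.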

[17] = molecular target: Estrogen receptor beta (Homo sapiens) (UniProt Q92731); assay: qHTS assay to identify small molecule agonists of the estrogen receptor beta (ER-beta) signaling pathway (AID 1259377; active = well fitted activation curve with a large enough effect in the signal ratio in the repeat runs, not every such curve was filed as active; the % refers to the signal ratio)
How it was run: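 Read-out: beta-lactamase FRET fluorescence. Cell line: ER-beta-UAS-bla HEK293T in 2% charcoal-stripped FBS. Exposure: 16 hr at 37C. Substrate step: 2 h at room temperature.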

[18] = molecular target: Estrogen receptor beta (Homo sapiens) (UniProt Q92731); assay: qHTS assay to identify small molecule antagonists of the estrogen receptor beta (ER-beta) signaling pathway (AID 1259378; active = well fitted inhibition curve with a large enough effect in the signal ratio in the repeat runs, not every such curve was filed as active; the % refers to the signal ratio)
How it was run: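 Antagonist mode: compounds added to beta-lactamase reporter HEK293T ER-beta-UAS cells stimulated with E2 (1nM final), 16 hr at 37C. LiveBLAzer B/G FRET substrate, 2 hours room temperature, fluorescence read-out.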
% is scaled to controls: 0 for no effect and ±100 for the full control effect.

Chain of Estrogen receptor beta (Homo sapiens) (Q92731 whole entry, looked up): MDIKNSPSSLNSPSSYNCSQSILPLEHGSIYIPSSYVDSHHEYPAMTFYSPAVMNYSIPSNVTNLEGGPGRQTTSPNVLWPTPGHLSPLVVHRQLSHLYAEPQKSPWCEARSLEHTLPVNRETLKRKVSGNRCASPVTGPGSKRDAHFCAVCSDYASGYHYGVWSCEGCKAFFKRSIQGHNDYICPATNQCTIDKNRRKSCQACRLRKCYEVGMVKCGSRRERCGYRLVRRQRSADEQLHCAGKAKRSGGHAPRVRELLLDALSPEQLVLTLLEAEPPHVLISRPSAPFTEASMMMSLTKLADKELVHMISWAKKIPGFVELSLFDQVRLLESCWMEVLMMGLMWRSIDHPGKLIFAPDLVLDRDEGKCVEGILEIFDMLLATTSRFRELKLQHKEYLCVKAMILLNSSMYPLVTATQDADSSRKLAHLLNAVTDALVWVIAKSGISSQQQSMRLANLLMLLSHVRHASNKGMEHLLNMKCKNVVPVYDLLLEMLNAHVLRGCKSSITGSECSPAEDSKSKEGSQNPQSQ
Chain of Estrogen receptor (Homo sapiens) (P03372 whole entry, looked up): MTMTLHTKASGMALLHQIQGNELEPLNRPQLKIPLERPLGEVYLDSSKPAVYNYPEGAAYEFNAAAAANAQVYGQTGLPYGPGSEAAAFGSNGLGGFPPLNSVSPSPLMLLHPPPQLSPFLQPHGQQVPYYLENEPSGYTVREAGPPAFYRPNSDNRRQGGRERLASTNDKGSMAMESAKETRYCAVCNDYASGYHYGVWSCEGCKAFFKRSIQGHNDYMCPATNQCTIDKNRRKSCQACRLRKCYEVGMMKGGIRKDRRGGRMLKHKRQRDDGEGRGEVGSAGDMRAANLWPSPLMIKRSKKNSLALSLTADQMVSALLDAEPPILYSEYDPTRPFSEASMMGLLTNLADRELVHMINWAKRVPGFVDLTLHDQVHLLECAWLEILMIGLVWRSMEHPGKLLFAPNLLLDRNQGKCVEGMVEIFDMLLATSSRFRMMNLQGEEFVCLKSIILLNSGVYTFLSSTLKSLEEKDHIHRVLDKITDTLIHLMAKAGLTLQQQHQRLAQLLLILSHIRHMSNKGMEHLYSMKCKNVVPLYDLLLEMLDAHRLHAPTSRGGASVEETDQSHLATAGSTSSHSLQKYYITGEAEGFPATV
Chain of Thyrotropin receptor (Homo sapiens) (P16473 whole entry, looked up): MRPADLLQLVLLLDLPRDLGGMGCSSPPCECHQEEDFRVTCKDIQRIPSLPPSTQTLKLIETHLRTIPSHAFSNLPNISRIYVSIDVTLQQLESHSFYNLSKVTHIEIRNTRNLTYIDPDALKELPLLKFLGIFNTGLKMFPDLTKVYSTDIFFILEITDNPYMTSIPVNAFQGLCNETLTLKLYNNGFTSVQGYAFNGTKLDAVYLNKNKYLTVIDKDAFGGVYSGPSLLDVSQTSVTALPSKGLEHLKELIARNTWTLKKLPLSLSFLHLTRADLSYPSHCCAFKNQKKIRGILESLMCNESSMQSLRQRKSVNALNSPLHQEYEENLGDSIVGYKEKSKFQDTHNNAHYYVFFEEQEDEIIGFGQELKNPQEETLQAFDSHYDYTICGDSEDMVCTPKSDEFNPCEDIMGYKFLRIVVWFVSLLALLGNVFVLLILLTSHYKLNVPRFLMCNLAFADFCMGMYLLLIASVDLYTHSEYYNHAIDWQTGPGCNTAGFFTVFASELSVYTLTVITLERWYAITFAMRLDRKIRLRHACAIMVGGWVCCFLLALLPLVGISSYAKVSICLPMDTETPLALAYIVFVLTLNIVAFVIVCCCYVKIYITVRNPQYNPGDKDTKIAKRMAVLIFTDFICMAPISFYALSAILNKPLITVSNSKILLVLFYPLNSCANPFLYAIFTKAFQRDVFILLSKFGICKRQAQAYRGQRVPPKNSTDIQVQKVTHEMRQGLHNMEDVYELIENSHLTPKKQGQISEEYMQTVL

O=C1[C@@H]2[C@H]3CC[C@H](C3)[C@@H]2C(=O)N1CCCCN1CCN(c2ncccn2)CC1
inactive: Potency [1] | Potency [2] | Potency [3] | Potency [4] | Potency [5] | Potency [6] | Potency [7] | Potency [8] | Potency [9] | Potency [10] | Potency [11] | Potency [12] | Potency [13]

CC(CCc1ccc(O)cc1)NCCc1ccc(O)c(O)c1 (stereo not drawn)
inactive: Potency [1] | Potency [2] | Potency [3] | Potency [4] | Potency [5] | Potency [14] | Potency [6] | Potency [7] | Potency [15] | Potency [8] | Potency [16] | Potency [9] | Potency [10] | Potency [12] | Potency [13]

COc1cc(C(C)=O)ccc1OCCCN1CCC(c2noc3cc(F)ccc23)CC1
active: Potency [4] 1000 nM
inactive: Potency [1] | Potency [2] | Potency [3] | Potency [5] | Potency [7] | Potency [15] | Potency [16] | Potency [10] | Potency [11] | Potency [12]

CCCc1nc2c(C)cc(-c3nc4ccccc4n3C)cc2n1Cc1ccc(-c2ccccc2C(=O)O)cc1
inactive: Potency [1] | Potency [2] | Potency [3] | Potency [4] | Potency [5] | Potency [14] | Potency [15] | Potency [8] | Potency [17] | Potency [18] | Potency [16] | Potency [10] | Potency [11] | Potency [12] | Potency [13]

C=CC(=O)O
inactive: Potency [1] | Potency [2] | Potency [3] | Potency [4] | Potency [5] | Potency [14] | Potency [7] | Potency [15] | Potency [8] | Potency [17] | Potency [18] | Potency [16] | Potency [10] | Potency [11] | Potency [12] | Potency [13]

O=C(O)CNC(=O)c1ccccc1I
inactive: Potency [1] | Potency [2] | Potency [3] | Potency [4] | Potency [5] | Potency [14] | Potency [6] | Potency [7] | Potency [15] | Potency [8] | Potency [17] | Potency [18] | Potency [16] | Potency [10] | Potency [11] | Potency [12]

CSCC[C@H](NC(=O)[C@H](Cc1c[nH]c2ccccc12)NC(=O)CCNC(=O)OC(C)(C)C)C(=O)N[C@@H](CC(=O)O)C(=O)N[C@@H](Cc1ccccc1)C(N)=O
inactive: Potency [1] | Potency [2] | Potency [3] | Potency [4] | Potency [5] | Potency [14] | Potency [6] | Potency [7] | Potency [15] | Potency [8] | Potency [17] | Potency [18] | Potency [16] | Potency [9] | Potency [10] | Potency [11] | Potency [12] | Potency [13]

c1ccc2sc(SSc3nc4ccccc4s3)nc2c1
inactive: activity change, negative = cytotoxicity [1] 8.69% [at 19 µM] | viability change, negative = cytotoxic [2] 8.85% [at 19 µM] | activity change, negative = inhibition [3] 1.45% [at 19 µM] | Potency [4] | activity change, negative = inhibition [5] -21.4% [at 19 µM] | activity change, negative = cytotoxicity [14] 0.0537% [at 19 µM] | viability change, negative = cytotoxic [6] 21.7% [at 19 µM] | viability change, negative = cytotoxic [7] 7.43% [at 19 µM] | activity change [15] 1.97% [at 18.9 µM, stronger effect = higher value] | activity change, negative = inhibition [8] 7.11% [at 19 µM] | activity change, negative = cytotoxicity [9] -1.6% [at 19 µM] | activity change, negative = cytotoxicity [10] -0.0017% [at 19 µM] | cAMP activity change [12] 2.9% [at 18.9 µM, stronger effect = higher value] | activity change, negative = inhibition [13] 2.43% [at 19 µM]

Reference: PubChem BioAssay (Tox21)
